# Laboratory results from ChEMBL document CHEMBL3988442, “University of Dundee, Small-Polar-MMV Screening Library” (2021).
# Among all 66,000 compounds or so, about 960 (1.5%) showed an effect of 50% or more. Shown is part of a subset that was picked to be rich in strong results.
# System: Trypanosoma brucei
# Experiment: Trypanosoma brucei 72 hour study
# Format: functional, organism-based
# Set-up: scale not given: in the data most compounds retested in dose-response had high values
smiles,measurement,setting,value
COc1ccc(CNC(C)Cn2cccn2)c(OC)c1OC.Cl (centres undefined),Percent Effect,"30.3 µM, […]",4.713%
same,Percent Effect,"10 mM, 10 mM as filed; unlikely as a test dose",-54.3%
COc1cc(CNC(C)Cn2cccn2)cc2c1OCO2.Cl (centres undefined),Percent Effect,"30.3 µM, […]",-1.111%
COc1cc(CNCC(O)c2cccc(F)c2)cc2c1OCO2.Cl (centres undefined),Percent Effect,"30.3 µM, […]",81.63%
COc1cc(CNC(C)Cn2ccnc2)cc2c1OCO2.Cl (centres undefined),Percent Effect,"30.3 µM, […]",4.669%
COc1cc(CNCC(O)c2ccc(C)cc2)cc2c1OCO2.Cl (centres undefined),Percent Effect,"30.3 µM, […]",100.7%
COc1cc(CNCC(O)c2ccc(F)c(F)c2)cc2c1OCO2 (centres undefined),Percent Effect,"30 µM, 30.03 µM",4.493%
COc1cc(CNCC(O)c2ccc(C)cc2)cc2c1OCCO2.Cl (centres undefined),Percent Effect,"30 µM, 30.03 µM",42.56%
Cl.Cl.c1cncc(COC[C@@H]2CCC[C@@]23CNCCO3)c1,Percent Effect,"30.3 µM, […]",-44.98%
CC(C)N1CCC2(CC1)C(=O)N(CCN(C)C)c1ccccc12.O=C(O)C(F)(F)F.O=C(O)C(F)(F)F,Percent Effect,"30.3 µM, […]",5.685%
O=C(O)C(F)(F)F.O=C(O)C(F)(F)F.O=C(O)C(F)(F)F.c1ccc(CN2CC[C@@H]3[C@@H](CO[C@@H]3CNc3ncccn3)C2)nc1,Percent Effect,"30.3 µM, […]",-6.943%
COc1ccc(CN2C[C@@H]3OCCN(c4ncccn4)[C@@H]3C2)cc1.O=C(O)C(F)(F)F.O=C(O)C(F)(F)F,Percent Effect,"30 µM, 30.03 µM",-40.73%
COc1cc2nc(NCc3ccc(C)nc3)nc(N)c2cc1OC,Percent Effect,"30.3 µM, […]",100.6%
O=C(C[C@@H]1COC[C@H]2CN(C3CCC3)C[C@@H]12)NCc1cccnc1.O=C(O)C(F)(F)F.O=C(O)C(F)(F)F,Percent Effect,"30.3 µM, […]",12.19%
COc1ccc(CCNCc2c(C)nn(C)c2N(C)C)cc1OC.Cl,Percent Effect,"30.3 µM, […]",-31.69%
O=C(c1ccc(Cl)cc1-n1cnnn1)N1CCC2(CC1)OCCO2,Percent Effect,"30 µM, 30.03 µM",-30.99%
O=C(c1ccccc1-n1cnnn1)N1CCC2(CC1)OCCO2,Percent Effect,"30 µM, 30.03 µM",-25.19%
O=C(c1cnn2c1OCCC2)N1CCC2(CC1)OCCO2,Percent Effect,"30 µM, 30.03 µM",55.16%
Cn1ccnc1NC[C@@H]1CCC[C@@H]2CN(Cc3cccnc3)C[C@@H]21.O=C(O)C(F)(F)F,Percent Effect,"30.3 µM, […]",-5.749%
CN1C[C@H](NC(=O)c2cscn2)[C@@H]2OCCC[C@@H]21.O=C(O)C(F)(F)F,Percent Effect,"30.3 µM, […]",-88.97%
COCCNC(=O)[C@@]12CCO[C@@H]1CCN(Cc1ccncc1)C2.O=C(O)C(F)(F)F.O=C(O)C(F)(F)F,Percent Effect,"30 µM, 30.03 µM",13.68%
c1ccc(CO[C@H]2C[C@@H]3CN(Cc4cncnc4)C[C@@H]3C2)cc1,Percent Effect,"30.3 µM, […]",-7.208%
Cc1ncc(CN2C[C@H]3C[C@H](OCc4ccccc4)C[C@H]3C2)cn1,Percent Effect,"30.3 µM, […]",6.96%
c1ccc(CO[C@H]2C[C@@H]3CN(Cc4cccnc4)C[C@@H]3C2)cc1,Percent Effect,"30.3 µM, […]",51.09%
CN(C)CCN1CCN(Cc2nccs2)Cc2cccnc21.O=C(O)C(F)(F)F.O=C(O)C(F)(F)F.O=C(O)C(F)(F)F,Percent Effect,"30.3 µM, […]",-78.15%
O=C(NCCc1ccccn1)[C@@]12CCO[C@@H]1CCN(C1CCC1)C2.O=C(O)C(F)(F)F.O=C(O)C(F)(F)F,Percent Effect,"30.3 µM, […]",7.888%
O=C(O)C(F)(F)F.O=C(O)C(F)(F)F.c1ccc(OCC2C[C@@H]3[C@@H](C2)OCCN3CC2CCOCC2)nc1 (some centres undefined),Percent Effect,"30.3 µM, […]",-46.45%
CCN1CCN(Cc2csc(C(C)C)n2)CC1,Percent Effect,"30.3 µM, […]",81.77%
CCN1CCN(Cc2nc(CC(C)C)no2)CC1,Percent Effect,10 µM,-12.44%
CC(C)c1nc(CC(=O)N2CCN(C)CC2c2ccccc2)cs1 (centres undefined),Percent Effect,"30 µM, 30.03 µM",-91.57%
COCCCNc1c(C#N)c2c(c3nncn13)CN(C)CC2.Cl,Percent Effect,"30 µM, 30.03 µM",-37.83%
Cl.Cl.c1ccc(COC[C@H]2CCC[C@@]23CNCCO3)nc1,Percent Effect,"30.3 µM, […]",-51.33%
O=C(O)C(F)(F)F.O=C(O)C(F)(F)F.c1cnc(N2CCO[C@H]3CN(CC4CCOCC4)C[C@H]32)nc1,Percent Effect,"30.3 µM, […]",-91.37%
O=C(O)C(F)(F)F.c1cc(CN2CC[C@@H]3CN(c4cnccn4)C[C@@H]3C2)ccn1,Percent Effect,"30.3 µM, […]",-4.355%
COc1cc(CNCC(O)c2ccccc2F)cc2c1OCO2 (centres undefined),Percent Effect,"30.3 µM, […]",55.14%
COc1cc(CNC(C)Cn2ccnc2)cc2c1OCCO2 (centres undefined),Percent Effect,"30.3 µM, […]",-9.51%
COc1cc(CNCC(O)c2ccc(F)cc2F)cc2c1OCO2 (centres undefined),Percent Effect,"30.3 µM, […]",68.01%
COc1cc(CNC(C)Cn2cccn2)cc2c1OCCO2.Cl (centres undefined),Percent Effect,"30.3 µM, […]",-12.29%
same,Percent Effect,"10 mM, 10 mM as filed; unlikely as a test dose",-15.19%
Cc1nc(CN2CCN3C[C@H](Oc4cncnc4)C[C@H]3C2)cs1.O=C(O)C(F)(F)F.O=C(O)C(F)(F)F,Percent Effect,"30.3 µM, […]",-64.45%
Cc1cnc(N2CC3(CCN(Cc4cccnc4)C3)C2)nc1.O=C(O)C(F)(F)F.O=C(O)C(F)(F)F,Percent Effect,"30.3 µM, […]",-6.103%
O=C(O)C(F)(F)F.O=C(O)C(F)(F)F.c1cnc(N2CCN3C[C@H](Oc4cncnc4)C[C@H]3C2)nc1,Percent Effect,"30.3 µM, […]",-14.25%
CCN1CCc2c(cccc2NC(=O)CN(C)C2CCSC2)C1 (centres undefined),Percent Effect,"30 µM, 30.03 µM",-20.21%
O=C(O)C(F)(F)F.c1cncc(CN2C[C@H]3CCC[C@@H](CNc4cnccn4)[C@H]3C2)c1,Percent Effect,"30.3 µM, […]",-2.256%
Cc1ccc(CN2CC[C@]3(C[C@H](OCc4ccccn4)CO3)C2)o1.O=C(O)C(F)(F)F.O=C(O)C(F)(F)F,Percent Effect,"30 µM, 30.03 µM",4.871%
O=C(Cc1c[nH]c2ccccc12)N1CCC(Nc2ccccc2)CC1,Percent Effect,"30.3 µM, […]",-16.2%
O=C(c1ccc2c(c1)COC2)N1CCC(Nc2ccccc2)CC1,Percent Effect,"30 µM, 30.03 µM",15.22%
O=C(c1cc2cc(F)ccc2[nH]1)N1CCC(Nc2ccc(F)cc2)CC1,Percent Effect,"30.3 µM, […]",86.11%
O=C(O)C(F)(F)F.O=C(O)C(F)(F)F.O=C(O)C(F)(F)F.c1cc(CN2CCO[C@H]3[C@H](OCCN4CCCC4)CC[C@@H]32)ccn1,Percent Effect,"30.3 µM, […]",-7.413%
C[C@H]1C[C@H]2CN(Cc3ccccn3)CC[C@@H]2O1.O=C(O)C(F)(F)F.O=C(O)C(F)(F)F,Percent Effect,"30 µM, 30.03 µM",-2.942%
CCOCCN1C[C@@H]2CCCO[C@@H]2[C@H](NC(=O)c2cnoc2C)C1.O=C(O)C(F)(F)F,Percent Effect,"30.3 µM, […]",-87.51%
O=C(Cc1csc(-c2ncccn2)n1)N1CCN2CCCCC2C1 (centres undefined),Percent Effect,"30 µM, 30.03 µM",-4.944%
O=C(c1csc(-c2ncccn2)n1)N1CCN2CCCCC2C1 (centres undefined),Percent Effect,"30 µM, 30.03 µM",9.676%
O=C(Cc1ccc(-n2cccn2)cc1)N1CCN2CCCCC2C1 (centres undefined),Percent Effect,"30 µM, 30.03 µM",56.58%
CCS(=O)(=O)N1CCc2ccc(NC(=O)Nc3cccc(C#N)c3)cc21,Percent Effect,"30 µM, 30.03 µM",29.43%
O=C(O)C(F)(F)F.O=C(O)C(F)(F)F.O=C1CC[C@@H]2[C@@H](CCN2Cc2ccccn2)N1CC1CC1,Percent Effect,"30.3 µM, […]",9.459%
CC(N)Cc1ccccc1Sc1ccccc1.O=C(O)/C=C\C(=O)O (centres undefined),Percent Effect,"30 µM, 30.03 µM",99.41%
CC(N)Cc1ccccc1Sc1ccc(O)cc1.CC(N)Cc1ccccc1Sc1ccc(O)cc1.O=C(O)C(=O)O (centres undefined),Percent Effect,"30 µM, 30.03 µM",73.02%
CNC(C)Cc1ccccc1Sc1ccc(O)cc1.Cl (centres undefined),Percent Effect,"30 µM, 30.03 µM",-13.84%
O=C(O)C(F)(F)F.O=C(O)C(F)(F)F.c1cncc(O[C@H]2CC[C@H]3[C@H]2OCCN3C2CCCC2)c1,Percent Effect,"30 µM, 30.03 µM",-21.55%
CN(C)[C@@H]1CN(C(=O)Cc2cccs2)[C@@H]2CCCO[C@H]12.O=C(O)C(F)(F)F,Percent Effect,"30.3 µM, […]",-91.09%
COCCN1CC[C@]2(CN(Cc3cccnc3)C[C@H]2C)C1=O.O=C(O)C(F)(F)F.O=C(O)C(F)(F)F,Percent Effect,"30.3 µM, […]",-47.24%
CN1C(Cn2cccn2)C[C@@H]2CN(Cc3cccnc3)CC[C@@H]21.O=C(O)C(F)(F)F.O=C(O)C(F)(F)F.O=C(O)C(F)(F)F.O=C(O)C(F)(F)F (some centres undefined),Percent Effect,"30.3 µM, […]",-14.63%
COCCN1CCO[C@@H]2CN(S(=O)(=O)c3cccnc3)C[C@@H]2C1.O=C(O)C(F)(F)F.O=C(O)C(F)(F)F,Percent Effect,"30.3 µM, […]",-14.72%
